Percent Effect data for eleven molecules are collected here from ChEMBL document CHEMBL3988442, “University of Dundee, Small-Polar-MMV Screening Library” (2021).

The structures appear in SMILES notation. For some of these results: Results with a measured potency or affinity are listed apart.

What all share (parameters): scale not given: direction of the effect not stated beside the values
For test [1], the target named is Protein translocase subunit SecA (Escherichia coli (strain K12)) (UniProt P10408). Kind of test: Assay to Identify E. coli SecA ATPase Inhibitors. The test is classed as functional. The following applies: 30 µM.
Test [2] addresses T1, Ubiquitin-activating enzyme e1, putative (Leishmania donovani (strain BPK282A1)) (UniProt E9BSI1).
T1 sequence (whole entry): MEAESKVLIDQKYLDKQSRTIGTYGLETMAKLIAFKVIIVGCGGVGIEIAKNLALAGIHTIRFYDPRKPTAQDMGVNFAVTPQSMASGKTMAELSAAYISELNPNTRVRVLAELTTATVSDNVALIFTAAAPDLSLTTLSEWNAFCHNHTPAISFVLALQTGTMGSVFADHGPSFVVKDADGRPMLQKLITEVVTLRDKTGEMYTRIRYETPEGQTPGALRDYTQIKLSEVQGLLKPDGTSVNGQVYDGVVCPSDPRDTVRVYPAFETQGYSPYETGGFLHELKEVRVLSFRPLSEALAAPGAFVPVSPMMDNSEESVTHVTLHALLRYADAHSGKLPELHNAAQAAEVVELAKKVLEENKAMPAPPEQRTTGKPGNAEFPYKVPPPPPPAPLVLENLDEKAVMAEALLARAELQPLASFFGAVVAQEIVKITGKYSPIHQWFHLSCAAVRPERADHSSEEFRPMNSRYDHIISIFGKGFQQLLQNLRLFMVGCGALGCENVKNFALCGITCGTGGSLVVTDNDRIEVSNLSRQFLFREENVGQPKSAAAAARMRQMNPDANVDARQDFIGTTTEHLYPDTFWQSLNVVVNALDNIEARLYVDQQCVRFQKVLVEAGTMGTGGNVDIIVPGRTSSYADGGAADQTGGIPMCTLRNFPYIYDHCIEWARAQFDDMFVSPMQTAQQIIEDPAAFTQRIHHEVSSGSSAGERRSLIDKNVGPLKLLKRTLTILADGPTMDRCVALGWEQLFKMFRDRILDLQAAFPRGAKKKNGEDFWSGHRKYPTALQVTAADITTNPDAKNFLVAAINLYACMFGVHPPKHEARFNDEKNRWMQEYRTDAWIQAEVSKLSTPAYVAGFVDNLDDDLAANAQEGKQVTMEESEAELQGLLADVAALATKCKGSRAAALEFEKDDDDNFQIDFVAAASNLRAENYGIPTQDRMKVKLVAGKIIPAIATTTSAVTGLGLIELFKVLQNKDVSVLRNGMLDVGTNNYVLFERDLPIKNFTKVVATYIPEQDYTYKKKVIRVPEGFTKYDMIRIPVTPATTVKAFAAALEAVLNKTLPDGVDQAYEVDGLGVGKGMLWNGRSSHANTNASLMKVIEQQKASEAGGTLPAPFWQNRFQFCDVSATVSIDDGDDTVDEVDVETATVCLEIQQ
Kind of test: Leishmania donovani Ubiquitin Activating Enzyme (LdE1). Format: functional. The following applies: 30 µM.

Test [3] addresses AMP-activated protein kinase, AMPK (Homo sapiens) (UniProt P54646+O43741+P54619+Q9UGJ0+Q9Y478+Q13131+Q9UGI9). Kind of test: AMP-dependent Kinase enzyme assay. An in vitro enzyme assay that detects ADP turnover that is directly proportional to AMPK activity. This uses naive AMPK that is activated during the assay with MK-8722. The test is classed as functional. Conditions: 30 µM.

Test [4] has as its target Sialic acid-binding Ig-like lectin 9 (Homo sapiens) (UniProt Q9Y336). Kind of test: Hs-Siglec9 ALPHAscreen SOP 20170721. Conditions: 10 µM.
The subject of test [5] is Trypanosoma cruzi. Kind of test: Trypanosoma cruzi phosphomannomutase and mannose-1-phosphate guanylyltransferase assay. Conditions: 10 µM. Format: functional.
For test [6], the target named is T2, Arginase-2, mitochondrial (Homo sapiens) (UniProt P78540).
T2 sequence (whole entry): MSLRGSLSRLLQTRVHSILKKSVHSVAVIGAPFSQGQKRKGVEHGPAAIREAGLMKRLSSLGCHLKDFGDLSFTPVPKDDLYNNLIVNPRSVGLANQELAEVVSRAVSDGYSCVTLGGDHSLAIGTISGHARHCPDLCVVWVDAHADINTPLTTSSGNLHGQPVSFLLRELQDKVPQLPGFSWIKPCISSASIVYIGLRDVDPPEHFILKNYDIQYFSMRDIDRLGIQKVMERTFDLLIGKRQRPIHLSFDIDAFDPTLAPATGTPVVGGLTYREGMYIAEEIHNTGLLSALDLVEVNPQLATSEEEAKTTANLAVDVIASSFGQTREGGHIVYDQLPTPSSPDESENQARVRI
Kind of test: in vitro enzyme assay to detect the production of urea directly proportional to the activity of Arginase II. Further: in the data most compounds retested in dose-response had high values. The test is classed as functional. Conditions: 33.3 µM.

Test [7] deals with T3, Proteasome subunit beta (Trypanosoma cruzi) (UniProt O96673).
T3 sequence (whole entry): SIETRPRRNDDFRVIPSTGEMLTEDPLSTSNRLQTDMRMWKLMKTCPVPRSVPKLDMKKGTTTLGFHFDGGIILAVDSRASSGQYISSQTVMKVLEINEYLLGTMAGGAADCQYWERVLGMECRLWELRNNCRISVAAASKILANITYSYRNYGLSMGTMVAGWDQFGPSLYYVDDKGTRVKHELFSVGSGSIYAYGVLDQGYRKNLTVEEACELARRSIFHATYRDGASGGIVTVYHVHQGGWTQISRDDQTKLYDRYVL
Kind of test: Trypanosoma cruzi proteasome chymotrypsin-like activity (TcProtChymo) assay. Further: in the data most compounds retested in dose-response had high values. Format: functional. The following applies: 9.37 µM.

Test [8] is filed under the species Homo sapiens. Kind of test: To identify inhibition of the IFN signalling (Jak-Stat) pathway via expression of an eGFP reporter gene under the control of an IFN-stimulated response element (ISRE) containing MxA promoter. The test is classed as functional. The following applies: 30 µM.
For test [9], the target named is T4, Tyrosyl-tRNA synthetase, putative (Trypanosoma cruzi (strain CL Brener)) (UniProt Q4DSP6).
T4 sequence (whole entry): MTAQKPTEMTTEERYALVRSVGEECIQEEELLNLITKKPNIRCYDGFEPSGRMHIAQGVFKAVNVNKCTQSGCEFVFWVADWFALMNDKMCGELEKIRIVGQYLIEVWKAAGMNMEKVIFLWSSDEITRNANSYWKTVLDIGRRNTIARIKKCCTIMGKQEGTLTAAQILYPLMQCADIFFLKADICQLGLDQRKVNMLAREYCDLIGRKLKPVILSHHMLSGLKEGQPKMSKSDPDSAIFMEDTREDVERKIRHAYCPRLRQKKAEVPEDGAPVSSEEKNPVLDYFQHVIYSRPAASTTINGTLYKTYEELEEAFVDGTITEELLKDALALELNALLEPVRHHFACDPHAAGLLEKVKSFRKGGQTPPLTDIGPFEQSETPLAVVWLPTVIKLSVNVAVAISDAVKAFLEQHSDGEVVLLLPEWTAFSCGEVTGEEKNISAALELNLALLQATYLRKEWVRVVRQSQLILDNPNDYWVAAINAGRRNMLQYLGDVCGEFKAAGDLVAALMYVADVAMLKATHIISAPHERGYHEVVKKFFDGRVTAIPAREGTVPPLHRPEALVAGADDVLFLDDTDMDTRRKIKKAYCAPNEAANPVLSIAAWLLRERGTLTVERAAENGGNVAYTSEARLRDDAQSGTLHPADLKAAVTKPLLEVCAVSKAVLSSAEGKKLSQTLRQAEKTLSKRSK
Kind of test: Trypanosoma cruzi tyrosyl tRNA synthetase (TcYRS) _High Tyrosine SOP. Further: in the data most compounds retested in dose-response had high values. Format: functional. The following applies: 30 µM.

In test [10] the target is T4, Tyrosyl-tRNA synthetase, putative (Trypanosoma cruzi (strain CL Brener)). Kind of test: Trypanosoma cruzi tyrosyl tRNA synthetase (TcYRS) SOP. Conditions: 30 µM. The test is classed as functional.
Test [11] deals with Chromo domain-containing protein 1 (Saccharomyces cerevisiae (strain ATCC 204508 / S288c) (Baker's yeast)) (UniProt P32657). Kind of test: ScCHD-1 Enzyme Inhibition Assay. Further: in the data most compounds retested in dose-response had high values. The test is classed as functional. Conditions: 30 µM.
Chromo domain-containing protein 1 (Saccharomyces cerevisiae (strain ATCC 204508 / S288c) (Baker's yeast)), sequence (P32657 whole entry, the tested form may be a part): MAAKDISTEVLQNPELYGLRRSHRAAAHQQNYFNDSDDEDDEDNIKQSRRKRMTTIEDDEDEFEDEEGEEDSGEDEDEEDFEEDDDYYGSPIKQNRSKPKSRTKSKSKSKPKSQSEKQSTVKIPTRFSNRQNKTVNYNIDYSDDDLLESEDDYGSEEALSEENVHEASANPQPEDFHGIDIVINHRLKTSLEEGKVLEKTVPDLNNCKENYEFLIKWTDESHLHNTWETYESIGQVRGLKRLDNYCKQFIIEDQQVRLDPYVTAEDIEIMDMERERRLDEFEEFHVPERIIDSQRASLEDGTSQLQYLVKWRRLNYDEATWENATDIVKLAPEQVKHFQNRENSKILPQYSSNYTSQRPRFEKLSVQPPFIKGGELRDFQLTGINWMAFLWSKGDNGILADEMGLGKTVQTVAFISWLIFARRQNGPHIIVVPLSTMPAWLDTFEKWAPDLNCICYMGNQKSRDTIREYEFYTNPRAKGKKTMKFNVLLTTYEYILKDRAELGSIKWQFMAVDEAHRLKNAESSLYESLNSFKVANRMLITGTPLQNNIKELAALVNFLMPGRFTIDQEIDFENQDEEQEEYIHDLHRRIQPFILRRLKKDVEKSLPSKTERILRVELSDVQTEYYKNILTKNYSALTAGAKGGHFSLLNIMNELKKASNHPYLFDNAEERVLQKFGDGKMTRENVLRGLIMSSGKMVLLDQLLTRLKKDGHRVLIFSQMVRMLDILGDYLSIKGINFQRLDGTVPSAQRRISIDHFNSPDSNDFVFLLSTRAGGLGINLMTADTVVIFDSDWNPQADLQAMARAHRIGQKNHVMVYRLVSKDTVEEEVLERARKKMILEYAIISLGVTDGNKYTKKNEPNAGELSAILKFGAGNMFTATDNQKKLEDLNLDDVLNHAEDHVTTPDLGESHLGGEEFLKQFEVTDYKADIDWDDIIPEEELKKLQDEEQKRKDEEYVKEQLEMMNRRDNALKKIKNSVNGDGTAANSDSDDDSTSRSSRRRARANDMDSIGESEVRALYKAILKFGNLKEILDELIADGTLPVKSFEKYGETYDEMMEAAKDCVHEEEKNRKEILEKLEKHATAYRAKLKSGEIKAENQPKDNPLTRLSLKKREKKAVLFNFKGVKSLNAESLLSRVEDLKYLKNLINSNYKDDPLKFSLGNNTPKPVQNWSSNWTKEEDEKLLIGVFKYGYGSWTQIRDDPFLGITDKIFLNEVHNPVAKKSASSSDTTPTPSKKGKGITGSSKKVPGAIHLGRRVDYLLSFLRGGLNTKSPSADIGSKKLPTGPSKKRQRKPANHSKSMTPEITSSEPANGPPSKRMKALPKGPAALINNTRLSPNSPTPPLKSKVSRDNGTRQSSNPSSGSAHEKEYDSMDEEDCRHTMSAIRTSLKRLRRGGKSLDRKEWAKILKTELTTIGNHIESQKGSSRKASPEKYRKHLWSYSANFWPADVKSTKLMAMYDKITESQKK

Protein translocase subunit SecA (Escherichia coli (strain K12)), sequence (P10408 whole entry): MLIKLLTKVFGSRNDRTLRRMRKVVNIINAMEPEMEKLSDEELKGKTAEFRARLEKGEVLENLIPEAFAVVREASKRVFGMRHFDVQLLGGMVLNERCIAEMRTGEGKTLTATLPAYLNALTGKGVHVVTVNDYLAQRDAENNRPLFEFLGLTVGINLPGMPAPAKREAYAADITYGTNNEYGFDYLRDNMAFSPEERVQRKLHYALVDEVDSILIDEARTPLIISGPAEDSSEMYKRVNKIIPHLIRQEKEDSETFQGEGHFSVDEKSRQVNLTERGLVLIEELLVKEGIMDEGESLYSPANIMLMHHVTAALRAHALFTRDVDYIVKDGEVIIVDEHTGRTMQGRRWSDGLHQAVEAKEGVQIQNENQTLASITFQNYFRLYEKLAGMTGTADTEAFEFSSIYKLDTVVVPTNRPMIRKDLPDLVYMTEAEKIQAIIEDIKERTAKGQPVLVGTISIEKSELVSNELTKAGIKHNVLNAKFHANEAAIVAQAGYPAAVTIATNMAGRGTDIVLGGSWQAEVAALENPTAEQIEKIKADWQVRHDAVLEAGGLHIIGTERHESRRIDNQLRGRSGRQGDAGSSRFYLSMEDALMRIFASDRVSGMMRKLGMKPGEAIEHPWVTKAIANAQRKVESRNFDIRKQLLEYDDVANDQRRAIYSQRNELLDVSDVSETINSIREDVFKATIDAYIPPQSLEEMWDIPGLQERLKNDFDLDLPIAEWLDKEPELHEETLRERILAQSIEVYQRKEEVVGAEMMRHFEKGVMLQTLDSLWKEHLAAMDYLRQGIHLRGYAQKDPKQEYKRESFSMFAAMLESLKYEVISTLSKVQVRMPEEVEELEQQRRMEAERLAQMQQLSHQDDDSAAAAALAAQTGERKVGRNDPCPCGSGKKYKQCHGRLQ
Sialic acid-binding Ig-like lectin 9 (Homo sapiens), sequence (Q9Y336 whole entry): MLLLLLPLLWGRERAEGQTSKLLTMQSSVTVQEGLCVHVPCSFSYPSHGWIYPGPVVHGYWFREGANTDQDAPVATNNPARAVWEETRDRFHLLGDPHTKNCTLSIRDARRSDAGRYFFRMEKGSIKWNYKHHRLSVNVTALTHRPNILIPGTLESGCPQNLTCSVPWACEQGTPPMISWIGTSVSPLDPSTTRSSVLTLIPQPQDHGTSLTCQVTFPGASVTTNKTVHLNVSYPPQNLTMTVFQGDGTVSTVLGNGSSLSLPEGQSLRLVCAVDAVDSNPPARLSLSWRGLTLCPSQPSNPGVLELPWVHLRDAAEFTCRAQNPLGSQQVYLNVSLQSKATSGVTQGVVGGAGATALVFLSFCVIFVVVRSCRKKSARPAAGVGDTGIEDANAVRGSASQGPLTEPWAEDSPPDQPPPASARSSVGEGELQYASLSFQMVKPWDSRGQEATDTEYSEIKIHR

Take `CS(=O)(=O)c1ccc(OCCNCc2cccc(F)c2)cc1`: the Percent Effect was -6.14% in test [1]; 0% in [2]; 1.51% in [3]; 6.7% in test [4]; 3.57% in [5]; -0.798% in test [6]. For the same molecule, the Percent Effect is 4.02% in [7]; 3.81% in [8]; 8.33% in test [9]; 13.6% in test [10]; 3.19% in test [11].
`CCCOc1ccc(CNC(=O)N2CCC(C(N)=O)C2)cc1` (stereo unspecified): the Percent Effect in [1] was -0.765%; in [2] it was 22.8%; in [3], -8.41%; in test [4], -9.27%; in test [5] it was -2.36%; in test [6], 2.28%. Besides, the Percent Effect in [7] was 5.82%; in [8], -21.1%; in test [9] it was 4.43%; in test [10], 13.9%; in test [11] it was -2.35%.
Turning to `Cc1ccccc1C1CCCN1C(=O)CN1CC2(CCNCC2)OC1=O` (stereo unspecified), the Percent Effect in [1] is -4.66%; in test [2] it was 8.11%; in [3], -3.53%; in [4], 12.1%; in test [5], 6.76%; in [6], 0%. Moreover, the Percent Effect in [7] was 13.1%; in test [8] it was -1.19%; in [9], 4.76%; in [10], 9.76%; in test [11] it was 87.8%.
`CC(CNc1cncc(-n2cccn2)n1)N(C)c1ccccc1` (stereo unspecified): the Percent Effect in test [1] is -0.428%; in [2], 0%; in test [3] it was 9.04%; in test [4] it was 7.11%; in test [5], 0.374%; in test [6] it was 0.712%. Moreover, the Percent Effect in [7] was 1.52%; in [8], 51.6%; in [9] it was 0.971%; in [10] it was 0%; in [11], -6.86%.
Turning to `Cc1cnc(CN(C)C2CCN(CC(=O)N(C)c3nccs3)C2)o1` (stereo unspecified), the Percent Effect in test [1] is 2.75%; in test [2] it was 17.7%; in test [3], 3.25%; in test [4], -2.38%; in [5], -8.4%; in test [6] it was 0.76%. The Percent Effect was 13.2% in [7]; 40.8% in [8]; 1.48% in test [9]; -3.8% in test [10]; -6.37% in [11].
Turning to `COCCN1CCC(Cc2cncc(-c3ccc(C(=O)O)cc3)n2)C1` (stereo unspecified), the Percent Effect in test [1] is -5.18%; in test [2], 1.35%; in test [3] it was 42.5%; in test [4] it was -3.43%; in [5], -3.75%; in [6] it was -2.55%. Moreover, the Percent Effect in test [7] is 3.43%; in test [8] it was 12.6%; in test [9], 1.07%; in [10], 1.3%; in test [11] it was -3.54%.
On to `Cc1ccc(C(=O)N2CCc3c(CNS(C)(=O)=O)cncc3C2)o1`, for which the Percent Effect in test [1] is 3.13%; in test [2] it was 2.67%; in test [3], 5.83%; in test [4] it was 1.5%; in test [5], -6.37%; in test [6], -55%. Also, the Percent Effect in test [7] was 8.72%; in test [8], 4.16%; in test [9], 3.12%; in test [10] it was 5%; in test [11] it was -7.04%.
Regarding `CCC1CN(Cc2ccccc2)CCN1Cc1nnc(C2CCC2)o1` (stereo unspecified), the Percent Effect in [1] is -1.22%; in test [2], 2.74%; in [3] it was -2.21%; in [4], 8.69%; in test [5], 6.07%; in [6] it was 5.91%. Further, the Percent Effect was 1.95% in [7]; -3.45% in test [8]; 1.07% in test [9]; 5% in test [10]; -0.293% in test [11].
With `CN(C)C(=O)CC1CC2(CCN(c3ncccn3)CC2)c2ccccc21` (stereo unspecified), the Percent Effect in test [1] is -7.49%; in test [2], 5.41%; in test [3] it was 5.36%; in [4], -1.25%; in test [5] it was 3.32%; in [6], 2.92%. Also, the Percent Effect in [7] is 4.14%; in test [8] it was 6.8%; in test [9], 5.94%; in test [10], 3.66%; in test [11], -4.19%.
Consider `CCN(C)c1ncnc2c1CCN(Cc1csc(C)n1)CC2`, for which the Percent Effect in [1] was -0.747%; in test [2], 8.11%; in [3], 4.65%; in [4] it was 2.61%; in [5], -1.07%; in test [6] it was 4.78%. In addition, the Percent Effect in [7] was 25.1%; in [8], -16.4%; in [9] it was 6.49%; in test [10] it was 15.4%; in [11], -2.96%.
As to `COCCc1noc(CN2CCN(CC(O)c3ccccc3)CC2)n1` (stereo unspecified), the Percent Effect is -7.76% in test [1]; 6.33% in [2]; 4.46% in test [3]; -0.576% in [4]; -1.54% in test [5]; 1.07% in test [6]. The Percent Effect is 6.69% in [7]; 12% in test [8]; 11.5% in [9]; 10.1% in test [10]; -14.9% in [11].
